# Source: the supplement of paper PMC8728848
# Many of the other results were omitted from the sample, so the strongest signals are more common in it than they were.
# B1: PX15642A-pgi-501-20-501 (Parabacteroides gingivalis) (protein)
# chain: CELDRDPEGKDFQQPYTSFVQTKQNRDGLYALLRNTENPRMHFYQELQSDMYCTTITDGNSLAPFVNWDLGILNDHGRADEDEVSGIAGYYFVYNRLNQQANAFVNNTEAALQNQVYKNSTEIANAKSFLAEGKVLQALAIWRLMDRFSFHESVTEVNSGAKDLGVILLKEYNPGYIGPRATKAQCYDYILSRLSEAIEVLPENRESVLYVSRDYAYALRARIYLALGEYGKAAADAKMVVDKYPLIGAADASEFENIYRSDANNPEIIFRGFASATLGSFTATTLNGAAPAGKDIKYNPSAVPFQWVVDLYENEDFRKSVYIAKVVKKDKGYLVNKFLEDKAYRDVQDKPNLKVGARYFSVAEVYLILVESALQTGDTPTAEKYLKALSKARGAEVSVVNMEALQAERTRELIGEGSRLRDMVRWSIPNNHDAFETQPGLEGFANTTPLKAQAPVGFYAYTWEFPQRDRQTNPQLIKNWPI
# Experiments:
# Assay in all cases: glycan array binding signal (z-score within array); higher = stronger binding
# Conditions in all cases: glycan notation: IUPAC condensed, linker removed
# Gal(b1-4)GlcNAc6P = molecular target: Gal(b1-4)GlcNAc6P
# In short: (§1)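 Arrays were curated from the Consortium for Functional Glycomics database, 3228 in total, and kept only where the protein sequence was available. Binding is expressed as a within-array Z-score. This score was averaged across arrays of the same protein sequence at different concentrations or buffers and across linkers, and negative values can be read as non-binding.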
# [1] = molecular target: GalNAc(b1-4)GlcNAc(b1-2)Man(a1-3)[GalNAc(b1-4)GlcNAc(b1-2)Man(a1-6)]Man(b1-4)GlcNAc(b1-4)GlcNAc
# In short: as §1
# [2] = molecular target: GalNAc(b1-4)GlcNAc(b1-3)GalNAc(b1-4)GlcNAc
# In short: as §1
# Glc(a1-6)Glc(a1-6)Glc = molecular target: Glc(a1-6)Glc(a1-6)Glc
# In short: as §1
# [3] = molecular target: GlcNAc(b1-2)Man(a1-3)[GlcNAc(b1-2)Man(a1-6)]Man(b1-4)GlcNAc(b1-4)[Fuc(a1-6)]GlcNAc
# In short: as §1
# [4] = molecular target: GlcNAc(b1-2)[GlcNAc(b1-6)]Man(a1-6)[GlcNAc(b1-4)][GlcNAc(b1-2)Man(a1-3)]Man(b1-4)GlcNAc(b1-4)GlcNAc
# In short: as §1
# [5] = molecular target: GlcNAc(b1-3)Gal(b1-4)GlcNAc(b1-3)Gal(b1-4)GlcNAc(b1-2)Man(a1-3)[GlcNAc(b1-3)Gal(b1-4)GlcNAc(b1-3)Gal(b1-4)GlcNAc(b1-2)Man(a1-6)]Man(b1-4)GlcNAc(b1-4)GlcNAc
# In short: as §1
# [6] = molecular target: GlcNAc(b1-3)Gal(b1-4)GlcNAc(b1-3)[GlcNAc(b1-3)Gal(b1-4)GlcNAc(b1-3)]GalNAc
# In short: as §1
# [7] = molecular target: GlcNAc(b1-4)GlcNAc(b1-4)GlcNAc(b1-4)GlcNAc(b1-4)GlcNAc
# In short: as §1
# [8] = molecular target: Man(a1-3)[Man(a1-6)]Man(a1-6)[Man(a1-2)Man(a1-3)]Man(b1-4)GlcNAc(b1-4)GlcNAc
# In short: as §1
# Man(b1-4)GlcNAc = molecular target: Man(b1-4)GlcNAc
# In short: as §1
# [9] = molecular target: Neu5Ac(a2-3)Gal(b1-3)[Neu5Ac(a2-6)]GlcNAc(b1-3)[Fuc(a1-3)[Gal(b1-4)]GlcNAc(b1-6)]Gal(b1-4)Glc
# In short: as §1
# [10] = molecular target: Neu5Ac(a2-3)Gal(b1-4)GlcNAc(b1-3)Gal(b1-4)GlcNAc(b1-2)Man(a1-3)[Neu5Ac(a2-3)Gal(b1-4)GlcNAc(b1-3)Gal(b1-4)GlcNAc(b1-2)Man(a1-6)]Man(b1-4)GlcNAc(b1-4)GlcNAc
# In short: as §1
# [11] = molecular target: Neu5Ac(a2-3)Gal(b1-4)GlcNAc(b1-3)Gal(b1-4)GlcNAc(b1-3)GalNAc
# In short: as §1
# [12] = molecular target: Neu5Ac(a2-3)Gal(b1-4)GlcNAc6S
# In short: as §1
# [13] = molecular target: Neu5Ac(a2-3)Gal(b1-4)[Fuc(a1-3)]GlcNAc(b1-3)GalNAc
# In short: as §1
# [14] = molecular target: Neu5Ac(a2-3)Gal6S(b1-4)[Fuc(a1-3)]GlcNAc
# In short: as §1
# [15] = molecular target: Neu5Ac(a2-3)[GalNAc(b1-4)]Gal(b1-4)GlcNAc(b1-3)GalNAc
# In short: as §1
# [16] = molecular target: Neu5Ac(a2-6)Gal(b1-4)GlcNAc
# In short: as §1
# [17] = molecular target: Neu5Ac(a2-6)Gal(b1-4)GlcNAc(b1-3)Gal(b1-4)GlcNAc(b1-3)Gal(b1-4)GlcNAc(b1-2)Man(a1-3)[Neu5Ac(a2-6)Gal(b1-4)GlcNAc(b1-3)Gal(b1-4)GlcNAc(b1-3)Gal(b1-4)GlcNAc(b1-2)Man(a1-6)]GalNAc
# In short: as §1
# [18] = molecular target: Neu5Ac(a2-6)GalNAc(b1-4)GlcNAc6S
# In short: as §1
# [19] = molecular target: Neu5Ac(a2-8)Neu5Ac(a2-3)[GalNAc(b1-4)]Gal(b1-4)Glc
# In short: as §1
# [20] = molecular target: Neu5Ac(a2-8)Neu5Ac(a2-8)Neu5Ac(a2-3)[Gal(b1-3)GalNAc(b1-4)]Gal(b1-4)Glc
# In short: as §1
# [21] = molecular target: Neu5Ac(a2-8)Neu5Ac(a2-8)Neu5Ac(a2-3)[GalNAc(b1-4)]Gal(b1-4)Glc
# In short: as §1
# [22] = molecular target: Neu5Ac(a2-8)Neu5Gc(a2-3)Gal(b1-4)GlcNAc
# In short: as §1
# [23] = molecular target: Neu5Gc(a2-3)Gal(b1-4)GlcNAc(b1-3)Gal(b1-4)GlcNAc(b1-2)Man(a1-3)[Neu5Gc(a2-3)Gal(b1-4)GlcNAc(b1-3)Gal(b1-4)GlcNAc(b1-2)Man(a1-6)]Man(b1-4)GlcNAc(b1-4)GlcNAc
# In short: as §1
# [24] = molecular target: Neu5Gc(a2-3)Gal(b1-4)[Fuc(a1-3)]GlcNAc
# In short: as §1
# [25] = molecular target: Neu5Gc(a2-8)Neu5Gc(a2-6)Gal(b1-4)GlcNAc
# In short: as §1
binder,measurement,setting,value
B1,glycan array binding signal (z-score),Gal(b1-4)GlcNAc6P,-0.285
same,glycan array binding signal (z-score),[1],1.15
same,glycan array binding signal (z-score),[2],5.6
same,glycan array binding signal (z-score),Glc(a1-6)Glc(a1-6)Glc,1.35
same,glycan array binding signal (z-score),[3],0.116
same,glycan array binding signal (z-score),[4],-0.076
same,glycan array binding signal (z-score),[5],2.32
same,glycan array binding signal (z-score),[6],0.014
same,glycan array binding signal (z-score),[7],0
same,glycan array binding signal (z-score),[8],0.018
same,glycan array binding signal (z-score),Man(b1-4)GlcNAc,0.033
same,glycan array binding signal (z-score),[9],-0.808
same,glycan array binding signal (z-score),[10],0.992
same,glycan array binding signal (z-score),[11],-0.213
same,glycan array binding signal (z-score),[12],-0.486
same,glycan array binding signal (z-score),[13],3.38
same,glycan array binding signal (z-score),[14],-1.24
same,glycan array binding signal (z-score),[15],-1.14
same,glycan array binding signal (z-score),[16],-0.264
same,glycan array binding signal (z-score),[17],2.23
same,glycan array binding signal (z-score),[18],0.286
same,glycan array binding signal (z-score),[19],-0.038
same,glycan array binding signal (z-score),[20],1.75
same,glycan array binding signal (z-score),[21],0.122
same,glycan array binding signal (z-score),[22],15.5
same,glycan array binding signal (z-score),[23],0.077
same,glycan array binding signal (z-score),[24],-0.476
same,glycan array binding signal (z-score),[25],-0.753
